# High-throughput results (PubChem)
# Most compounds without a hit are left out; they make up all but 8.1% or so of the library.
# PINK1 modulator: changes PINK1 expression | PINK1 immunofluorescence, high-content cytometry, 24 h | Potency, µM (highest dose often 76.6 µM), without a hit: top-dose activation (PINK1 increase), actives largely listed as activators | hit rate 0.2% among 410,000; active = well fitted activation curve with a large enough effect; inconclusive = small, poorly fitted or top-dose-only effect; cell line not stated here; also: % of control where 0% means no effect; nearly all actives have a fitted effect of over 65% in size
#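 Compound titrations (5 concentrations, 24 h) on a stable cell line; DMSO and CCCP controls. Endpoint: fixed-cell PINK1 immunofluorescence with mitochondrial, cell and nuclear markers, scanned by microplate cytometer.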
# RORg inh: ROR gamma (mouse) transcription inhibition | Drosophila S2 Gal4-RORgamma UAS-luciferase reporter, 20 h | Potency, µM (titrated, usually from 53.6 µM), for inactives: at the top dose activity change, negative = inhibition, actives largely listed as inhibitors | hit rate 5.4% among 310,000; also: % is scaled to controls: 0 for no effect and ±100 for the full control effect; nearly all actives have a fitted effect of over 60% in size
# Target sequence (P51450 whole entry, looked up, the tested form may be a part): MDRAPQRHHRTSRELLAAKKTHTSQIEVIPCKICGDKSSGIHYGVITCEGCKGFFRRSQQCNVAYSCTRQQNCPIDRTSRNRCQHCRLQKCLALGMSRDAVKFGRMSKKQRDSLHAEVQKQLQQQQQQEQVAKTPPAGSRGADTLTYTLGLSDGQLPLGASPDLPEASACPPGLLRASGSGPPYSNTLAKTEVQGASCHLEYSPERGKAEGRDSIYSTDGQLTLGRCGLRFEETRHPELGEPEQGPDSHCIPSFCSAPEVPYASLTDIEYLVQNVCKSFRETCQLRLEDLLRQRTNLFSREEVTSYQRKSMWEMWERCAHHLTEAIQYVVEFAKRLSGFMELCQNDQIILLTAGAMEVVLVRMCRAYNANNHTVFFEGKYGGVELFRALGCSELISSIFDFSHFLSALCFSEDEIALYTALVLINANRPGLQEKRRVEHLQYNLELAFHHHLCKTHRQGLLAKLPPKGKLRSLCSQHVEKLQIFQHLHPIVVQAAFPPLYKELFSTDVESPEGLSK
#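 Luminescence from a UAS-regulated Photinus luciferase reporter in stably transfected Drosophila Schneider cells is measured; decreased signal marks ROR gamma inhibition. Fusion expression is induced by 700 uM copper sulfate for 20 hr.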
# Sfp inh: Sfp phosphopantetheinyl transferase inhibition | Q9F4F7 | Biochemical Sfp PPTase activity, qHTS | Potency, µM, inactives show largest response in the series, negative = inhibition, most hits filed as inhibitors | hit rate 3.5% among 310,000;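 also: the enzyme is Sfp with the accession as filed and its product quenches rhodamine fluorescence; 0% = enzyme reaction without inhibitor and -100% = no enzyme wells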
#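 With Hepes-Na pH 7.6 buffer containing 10 mM MgCl2, Sfp (15 nM) modified BHQ-2-YbbR (12.5 uM) using rhodamine-CoA (5 uM). Two reads 30 minutes apart at 525/598 nm yielded each well's rate.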
# Epigenetic derep: regulators of epigenetic silencing causing reporter derepression in mouse cells | murine LDR cells, GFP reporter derepression, 30 h | Potency, µM (highest dose often 53.9 µM), for inactives: top-dose GFP activation, hits mostly activators | hit rate 0.2% among 280,000 | AID 1865; also: % of control where 0% means no effect; nearly all actives have a fitted effect of over 60% in size
#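 In this reporter-derepression format, murine cells bearing a silenced integrated CMV-GFP locus incubate with test compound (30 h, 37 C), then are washed and imaged; fluorescent objects of 20–120 um count as induced cells.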
# VP16 counter: Gal4-VP16 reporter inhibition counter-screen | Potency, µM (highest dose often 53.6 µM), for inactives: top-dose activity, negative = inhibition, usual class: inhibitors | AID 2546 | Drosophila S2 Gal4-VP16 UAS-luciferase, luminescence, 20 h | hit rate 3.5% among 310,000;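 also: Gal4-VP16 expression switched on by copper sulfate through the metallothionein promoter; % is scaled to controls: 0 for no effect and ±100 for the full control effect; nearly all actives have a fitted effect of over 50% in size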
# ClpP mod: qHTS Assay for Activators of ClpP. ATP-dependent Clp protease proteolytic subunit (Bacillus subtilis (strain 168)), P80244. purified B. subtilis ClpP, FRET peptide cleavage, 20 min. Potency, µM (highest dose often 57.5 µM), inactives show top-dose activity change, negative = active. hit rate 1.9% among 340,000. AID 651965, 2013; active = well fitted falling curve with a large enough effect; inconclusive = small, poorly fitted or top-dose-only effect; inactive = no such curve, though single readings can be large or run the other way; also: the source files actives as falling curves though it sought activators and does not explain the sign; nearly all actives have a fitted effect of over 65% in size
# Target sequence (P80244 whole entry, looked up): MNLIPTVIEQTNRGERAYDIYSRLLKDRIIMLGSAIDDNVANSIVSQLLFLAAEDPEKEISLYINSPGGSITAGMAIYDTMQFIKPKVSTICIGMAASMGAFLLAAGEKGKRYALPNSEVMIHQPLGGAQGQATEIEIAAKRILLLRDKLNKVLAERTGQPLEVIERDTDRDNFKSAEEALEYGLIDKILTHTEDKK
#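 ClpP 10 microg/mL final, pH 8 Tris/KCl buffer with BSA, glycerol, Tween-20; compound pinned in; FRET-FV substrate; RT 20 min; Ex320/Em430; ΔFRET vs ADEP 5.8 microM, DMSO, no enzyme.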
# * = called active by the depositor; ? = inconclusive; nt = not tested or not shown; ! = a repeat was not active; [ ] = another dose, or the depositor's remark. Unless noted, calls follow the shape of the dose curve; as a rule, active = well fitted curve in the direction sought with a large enough effect; inconclusive = small, poorly fitted or top-dose-only effect, or another doubt; inactive = no such curve, though single readings can be large; an effect the other way counts as inactive or inconclusive. Potency is read from the fitted curve at half-maximal effect.
SMILES,PINK1 modulator,RORg inh,Sfp inh,Epigenetic derep,VP16 counter,ClpP mod
CCOC(=O)c1c(C)n(-c2ccc(C)cc2)c2c(C(C(C)=O)C(=O)O)c(Br)c(O)c(O)c12 (stereo unspecified),-2%,-2%,0.89µM*,7%,-8%,-2%
CN(c1ccccc1)S(=O)(=O)c1ccc(NC(=O)c2ccc(F)cc2)cc1,5%,nt,nt,nt,nt,nt
Oc1c(Cl)cc(Cl)cc1/C=N/c1nccs1,-1%,13µM*,50µM*,0%,?,-1%
COc1cccc(/C=N/NC(=O)CN2CC(c3ccccc3)CC2=O)c1O (stereo unspecified),-3%,0.56µM*,0%,4%,1.3µM*,-18%
O=C(CC12CC3CC(CC(C3)C1)C2)NC(=S)NCc1ccco1,7%,3.5µM*,-7%,0%,?,0%
Cc1cc(C(=O)O)ccc1N/C=C1\CCCC(C)C1=O (stereo unspecified),2%,3.5µM*,16%,0%,3.5µM*,-3%
Cc1[nH]n(C(N)=S)c(=O)c1N=Nc1ccccc1C(F)(F)F,0%,0.32µM*,?,nt,2.5µM*,3%
CCOc1ccccc1NC(=O)CSc1ccc2nnc(CCNS(=O)(=O)c3ccccc3)n2n1,0%,nt,nt,-4%,nt,0%
COc1ccc(/C=N\NC(=O)c2ccccc2OC)cc1COc1ccccc1C,7%,?,-9%,nt,-17%,?
CC(C)(C)C1=CC(=O)C(N2CCOCC2)=CC1=O,-1%,10µM*,-16%,-2%,?,-4%
CCn1c(COc2cccc3cccnc23)nnc1SCC(=O)OC,0%,31%,7%,0%,-3%,-22%
CCOC(=O)c1nn(-c2ccc(OC)cc2)c(=O)c2c(N)scc12,12%[38.3 µM],-38%,10µM*,2%,-16%,0%
O=C(NC1CC1)C1CCN(c2nc3ccccc3s2)CC1,0%,-2%,10%,nt,17%,-2%
O=C(O)c1ccc(NC(=O)c2cccc(N3C(=O)C4C5CCC(C5)C4C3=O)c2)cc1 (stereo unspecified),-2%,-18%,31%,-3%,-9%,25µM*
Cc1cccc(N2CCN(C(=O)c3ccc4c(c3)NC(=O)C(CSCc3ccc(F)cc3)N4)CC2C)c1 (stereo unspecified),nt,2%,56µM*,nt,-5%,nt
Cc1c(C(=O)NCc2ccccc2Cl)sc2ncnc(NCC3CCCO3)c12 (stereo unspecified),1%,nt,nt,nt,nt,nt
COc1ccc(C(=O)N/N=C/c2ccc(OC(=O)c3cccc4ccccc34)c([N+](=O)[O-])c2)cc1,6%,-35%,-21%,0%,?,0%
CSc1nc2nc(C)cc(-c3ccccc3)n2n1,-2%,0%,-2%,-1%,-4%,?
Cc1ccc(CNC(=O)CCCCCn2c(=O)c3sccc3n(CC(=O)N3CCCCC3C)c2=O)cc1 (stereo unspecified),1%,nt,nt,-2%,nt,0%
N#CC1=C(SCC(=O)NCc2ccccc2)NC(=O)CC1c1ccco1 (stereo unspecified),2%,-6%,-6%,3%,-3%,0%
O=C(NCCCCc1ccccc1)c1nn(-c2ccccc2)nc1CO,-2%,nt,nt,-3%,nt,?
Cc1cc(C)cc(Oc2cc(NC(=O)c3cn(C)nc3C)cc([N+](=O)[O-])c2)c1,?,?,21%,0%,7.9µM*,-3%
N[C@@H](CO)C(=O)O,nt,-1%,63µM*!,1%,-1%,nt
O=C(Nc1nc(=S)ss1)c1ccc(Cl)cc1Cl,0%,18%,13µM*,-1%,-11%,-16%
O=C(Nc1ccc(Cl)c(C(F)(F)F)c1)C(Cc1ccccc1)NS(=O)(=O)c1ccc(Br)s1 (stereo unspecified),2%,nt,nt,0%,nt,1%
SMILES,PINK1 modulator,RORg inh,Sfp inh,Epigenetic derep,VP16 counter,ClpP mod
CC(NC(=O)/C(C#N)=C/c1cccs1)c1ccccc1 (stereo unspecified),0%,?,1%,-5%,10%,nt
Cc1nn(C)c2c1c(-c1ccccc1)cc(=O)n2Cc1ccccc1F,4%,nt,nt,-2%,nt,28µM*
Nc1cc([N+](=O)[O-])ccc1O,-2%,-1%,-10%,8%,13µM*!,-5%
CCOC(=O)N1CCN(Cc2ccc3c(c2)CN(C(=O)c2ccc(C#CC(C)(C)O)o2)CCO3)CC1,1%,nt,nt,nt,nt,nt
C=CCNC(=S)N/N=C(\C)c1cccc(OC)c1,1%,0.79µM*,5%,?,0.89µM*,?
O=C(N/N=C/c1cccc([N+](=O)[O-])c1)c1cccc(Br)c1,4%,?,21%,1%,15%,1%
COC(=O)c1[nH]c2ccc(F)cc2c1NC(=O)CCN1CC(C)OC(C)C1 (stereo unspecified),-1%,8%,9%,3%,2%,16µM*
CCN(C(=O)CCn1cnc2onc(-c3ccc(F)cc3)c2c1=O)c1ccc(OC)cc1,0%,nt,nt,8%,nt,0%
Cc1ccc2c(C)cc(=S)[nH]c2c1,2%,4µM*,6%,0%,?,-2%
Cc1cc(O)c(C(C)(C)C)cc1Sc1cc(C(C)(C)C)c(O)cc1C,nt,10µM*,nt,nt,?,nt
Cc1ccc(S(=O)(=O)C2(C(=O)Nc3ccc(Cl)c(C(F)(F)F)c3)CC2)cc1,?,nt,nt,0%,nt,-1%
CC1(C)Cc2c(c(N3CCOCC3)nc3sc4c(NN)ncnc4c23)CS1,2%,7.9µM*,22%,-1%,7.1µM*,?
O=C(Cc1cccc(F)c1)NO,1%,nt,nt,nt,nt,0%
CCOC(=O)c1c(C)[nH]c(N=Nc2ccc(C)cc2)c1C,6%[38.3 µM],?,20µM*,-1%,?,-2%
COc1ccc2c(c1)C(=O)[C@H](OC(=O)NCCc1ccc(OC)c(OC)c1)[C@@H](c1ccc(OC)c(Br)c1)O2,nt,22%,-8%,0%,-2%,nt
Cc1c(Cl)cccc1NC(=O)C(CCS(C)(=O)=O)N1Cc2ccccc2C1=O (stereo unspecified),-1%,nt,nt,0%,nt,-1%
Cc1ccc(-c2nc(SCC(=O)Nc3cc(S(=O)(=O)N4CCCCC4)ccc3Cl)n[nH]2)cc1,32µM*,?,12%,-1%,?,0%
O=C(N/N=C/c1c[nH]c2ccccc12)c1ccc(Br)cc1,4%,?,-10%,nt,?,nt
CN1CCN(c2ncc3ncc(=O)n(C[C@H]4CCCO4)c3n2)CC1,1%,-14%,14%,nt,1%,nt
CCOCCc1nn2c(=O)cc(COC(=O)Cc3ccccc3)nc2s1,1%,nt,nt,0%,nt,-5%
COc1cc2nc(N3CCCN(C)CC3)nc(NC3CCOCC3)c2cc1OC,0%,nt,nt,nt,nt,4%
CCOC(=O)c1cnc(SC2CCc3ccccc3C2=O)nc1N (stereo unspecified),-3%,14%,56µM*,-2%,4%,-8%
